Assay results reported in PubChem BioAssay (NCI).
This is part of a sample that, as a whole, favours compounds with a hit. Of some 79,000 tested, about 15% had one in any assay. A number with no mark means an inactive call. Calls of active or inactive are those of the source. No stated cut-off is given here; in the data, active means growth inhibition above about 70%; inactive means the rest.

Assay: NCI Yeast Anticancer Drug Screen. Data for the mlh1 rad18 strain (AID 175)
Settings: S. cerevisiae mlh1 rad18 strain growth inhibition, stronger effect = higher value
Procedure: Growth inhibition of yeast strains with defined genetic alterations is measured as a screen for potential anti-cancer activity. Selected strains with alterations in DNA damage repair or cell cycle control were exposed to compounds and growth inhibition was measured relative to vehicle treated controls. The strain used in this assay is mlh1 rad18

[1] = at 5.0 µM (retest, dose inferred, filed as 0.5)
[2] = at 50.0 µM (retest, dose inferred, filed as 5.0)

| SMILES | growth inhibition [1] | growth inhibition [2] | growth inhibition (at 50.0 µM) |
| --- | --- | --- | --- |
| O/N=C1\c2ccccc2-c2ccc(Cl)cc21 | 8% | 36% | 79% (active) |
| Cc1cc(C)nc(NS(=O)(=O)c2ccc(Nc3nc(-c4cccc([N+](=O)[O-])c4)cs3)cc2)n1 | 5% | 99% (active) | 53% |
| C=C1C(=O)O[C@@H]2C[C@@]3(C)CCC[C@H](C)C3=C[C@H]12 | 14% | 96% (active) | 68.5% |
| Fc1ccc(NC(=S)SCc2ccc(Cl)c(Cl)c2)c(F)c1 | 9% | 95% (active) | 99% (active) |
| CC(C(=O)NN)C(O)C(C)(C)O (configuration not stated) | 7% | 4% | 6.05% |
| CCOC(=O)Cc1[nH]c(C(=O)c2ccccc2)cc1C(=O)c1ccccc1 | 17% | 89% (active) | -42.9% |
| O=S(=O)(c1cc(Cl)ccc1Cl)N1CCc2ccccc2C1 | -17% | -31% | -9.85% |
| COc1ccccc1C(=O)[O][Sn]([c]1ccccc1)([c]1ccccc1)[c]1ccccc1 | 99% (active) | 99% (active) | 98.7% (active) |
| CCOC(=O)c1[nH]cnc1/N=N/c1nc(O)c(C#N)[nH]1 | -6% | 99% (active) | -1.95% |
| COc1ccc2c(c1OC)OCC2C (configuration not stated) | -4% | 67% | 43.2% |
| Cc1cccc(O)c(=O)c1 | 9% | 96% (active) | 99.5% (active) |
| N#C/C(=C/c1cc(I)cc(I)c1O)C(N)=O | 66% | 97% (active) | 71.2% (active) |
| CNCCN[C@@H]1c2cc3c(cc2[C@@H](c2cc(OC)c(O)c(OC)c2)[C@H]2C(=O)OC[C@@H]21)OCO3 | 43% | 89% (active) | 87.8% (active) |
| ON(Cc1ccccc1)C(=S)c1ccccc1 | 25% | 98% (active) | 90.7% (active) |
